This note sets out measurements from PubChem BioAssay (Tox21).

Structures are written as SMILES. Activity calls are given as the source filed them. Calls follow the shape of the dose curve; as a rule, active = well fitted curve in the direction sought with a large enough effect in the repeat runs; inconclusive = weak or mixed curves; inactive = flat fitted curve, though single readings scatter.

This assay in a line: qHTS assay to test for compound auto fluorescence at 590 nm (red) in HEK293 cells (AID 720679). Conditions: red autofluorescence 540/590 nm; series mostly up to 91.3 µM. An excerpt: National Center for Advancing Translational Sciences [NCATS]
NIH Chemical Genomics Center [NCGC]
U.S. Environmental Protection Agency [EPA]
National Institutes of Environmental Health Sciences [NIEHS]
National Toxicology Program [NTP]
U.S. Food and Drug Administration [FDA]
Compound auto fluorescence often interferes with screening of the compound library against various biological targets and signaling pathways. Some of these compounds may have fluorophoric properties. Such properties may interfere with the assay outputs resulting in false positives and/or negatives. To decrease such complications and ensure the compound activities are relevant in terms of biological response, the Tox21 10K compound library was screened for auto fluorescence.
From the fluorophores used as reporter signals in our screening assays, the auto fluorescence equivalencies of compounds against three fluorophores have been evaluated: Triamterene, Fluorescein and Rose Bengal sodium for blue, green and red fluorescence, respectively. The fluorescence intensities were measured using Excitation/Emission wavelengths at 405/460nm, 485/535nm and 540/590nm for blue, green and red labels, respectively. This assay includes the red fluorescence data.
Tox21 Assay Protocol Summary:
2,000 HEK293 cells in 5 uL of culture medium containing 10% dialyzed FBS per well were dispensed into black wall/clear bottom 1536-well plates using a Multidrop Combi Dispenser (Thermo Scientific). The assay plates were incubated for 4-5 hr at 37C to allow cell attachment to the well bottom, followed by the transfer of 23 nL compound or DMSO vehicle by a pintool work station (Kalypsys, San Diego, CA). After the assay plates were incubated overnight at 37C and 5% CO2, fluorescence intensities in the assay plates were measured by an Envision (PerkinElmer, Shelton, CT) plate reader using three labels for measuring blue, green and red fluorescence at […] 460, 535 and 590nm respectively.
In general terms: Quantitative high-throughput screening tests each substance at several concentrations.
For `c1ccc(Oc2ccccc2)cc1`, the outcome was inactive.
The result for `CCCCOC(=O)c1ccc(N)cc1` reads “inactive”; that for `CC(C)CC(C)O` (stereo not given), “inactive”.
The result for `COc1ccccc1OCC(O)CO` (stereo not given) reads “inactive”; that for `O=C(O)c1cc2ccccc2cc1O`, “inactive”; that for `Cc1ccc(S(=O)(=O)N=C=O)cc1`, “inactive”.
With `NCCNCCN` the entry was “inactive”; with `O=C1C(c2[nH]c3ccccc3c2O)=Nc2ccccc21`, “inactive”; with `CC(=O)OCc1ccco1`, “inactive”.
With `CC1(C)CC(N)CC(C)(CN)C1` (stereo not given), the outcome was inactive.
Regarding `O=c1[nH]cnc2[nH]ncc12`, the compound was called inactive.
For `CN/C(=C\[N+](=O)[O-])NCCSCc1csc(CN(C)C)n1`, the result was inactive.
Take `C=Cc1ccc(C)cc1`: the result was inactive.
Take `CC(C)(C#N)c1cc(Cn2cncn2)cc(C(C)(C)C#N)c1`: the call was inactive.
As to `O=C1CCCC1`, the compound was called inactive.
Regarding `O=C(O)c1ccccc1C(=O)O`, the call was inactive.
Consider `C=CC[N+](C)(C)CC=C`, for which the outcome was inactive.
On to `CC(C)c1cccc(C(C)C)c1`, for which the compound was called inactive.
`CCOCC(=O)O`: the compound was called inactive.
`CCCCCCCO`: the compound was classed as inactive.
On to `CC(=O)CCC=C(C)C`, for which the result was inactive.
For `O=S(=O)(O)c1ccc(N=Nc2c(O)ccc3cc(S(=O)(=O)O)ccc23)cc1`, the result was inactive.
Consider `COc1ccc(CCC(C)=O)cc1`, for which the call was inactive.
The result for `CCCCCCO` reads “inactive”.
The result for `CNC(=S)N(C)C` reads “inactive”; that for `COc1ccc(C)cc1N`, “inactive”; that for `Cc1ccc2ncccc2c1`, “inactive”.
With `CCc1ccccc1CC`, the result was inactive.
As for `CCCCCCCCCCCCCCCCO`, the compound was classed as inactive.
As to `C=C(C)C(=O)OCC(C)C`, the compound was called inactive.
With `CC(C)(Oc1ccc(CCNC(=O)c2ccc(Cl)cc2)cc1)C(=O)O` the entry was “inactive”; with `C=C(C)CNCC`, “inactive”.
As to `CC(C)OP(=O)(CP(=O)(OC(C)C)OC(C)C)OC(C)C`, the outcome was inactive.
On to `CN(C)CCOC(=O)COc1ccc(Cl)cc1`, for which the result was inactive.
With `O=S(=O)(O)c1ccccc1` the entry was “inactive”.
Regarding `Clc1ccccn1`, the outcome was inactive.
For `CN(C)c1ccc(Cc2ccc(N(C)C)cc2)cc1`, the outcome was inactive.
With `c1ccc2c(c1)Cc1ccccc1-2` the entry was “inactive”; with `CCCCCCCC=O`, “inactive”; with `N[C@H](Cc1c[nH]c2ccccc12)C(=O)O`, “inactive”.
